High-throughput results: PubChem, Broad Institute
Only some compounds are listed: those with a hit (about 3.7% of all), similar ones and a draw of the others.
AF4-AF9 inh – blocks AF4 peptide binding to human AF9; P42568; AlphaScreen, biotin-AF4 peptide binding to FLAG-AF9; inhibition, % at 10 µM; 0.47% of 350,000 active;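 active = every replicate reaching a set inhibition limit, whatever the replicate mean, cut at about 25% in these data; inconclusive = mean inhibition reaches that limit but some replicates miss it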;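 also: 0% = plate neutral control median and 100% = total signal loss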
Target sequence (P42568 whole entry, looked up): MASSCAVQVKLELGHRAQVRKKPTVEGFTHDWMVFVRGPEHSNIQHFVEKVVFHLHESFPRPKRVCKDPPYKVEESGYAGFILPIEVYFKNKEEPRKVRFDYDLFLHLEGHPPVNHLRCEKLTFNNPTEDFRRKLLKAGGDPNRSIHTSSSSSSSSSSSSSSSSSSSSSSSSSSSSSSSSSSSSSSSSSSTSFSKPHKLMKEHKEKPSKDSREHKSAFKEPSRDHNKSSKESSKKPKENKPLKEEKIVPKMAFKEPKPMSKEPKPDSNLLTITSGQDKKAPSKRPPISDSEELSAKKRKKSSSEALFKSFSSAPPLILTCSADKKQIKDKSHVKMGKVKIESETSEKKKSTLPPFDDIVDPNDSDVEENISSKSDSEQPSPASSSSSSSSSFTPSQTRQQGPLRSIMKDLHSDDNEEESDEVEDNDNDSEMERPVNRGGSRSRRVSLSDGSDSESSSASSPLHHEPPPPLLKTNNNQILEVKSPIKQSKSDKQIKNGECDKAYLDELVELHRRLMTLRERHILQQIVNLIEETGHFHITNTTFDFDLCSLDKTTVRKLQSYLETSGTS
Wnt bcat act – activators of Wnt/beta-catenin signaling | Wnt/beta-catenin reporter cell assay, activator, plate reader | activation, % at 9.35 µM | 1.2% of 300,000 active | AID 743398; in the data active = activation above about 30%, passing the limit was not always enough; inconclusive = no clear call, values can overlap the other calls;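 also: 0% = neutral control wells and 100% = positive control wells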
esBAF inh – SWI/SNF esBAF complex inhibition. mouse ES cells, Bmi1-luciferase knock-in reporter, 24 h; 100% = twice the neutral-well signal. reporter increase, % at 12.5 µM. 2% of 350,000 active; in the data active = activation above about 40%; inconclusive = no clear call, values can overlap the other calls;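 also: 0% = median of the plate's neutral control wells and 100% = double that signal; a rise in the Bmi1 reporter signal indicates esBAF inhibition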
rRNA inh HTS – inhibits bacterial ribosomal RNA function over humanized ribosomes | E. coli WT GFP vs humanized-ribosome RFP mutants, fluorescence, 24 h; hits give low values; DMSO median 0, no signal -100 | GFP signal change (wild-type ribosome), % (no concentration beside the values) | 1.6% of 350,000 active;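 active = significant combined selectivity score with lowered wild-type GFP, culture density cut under 30%, mutant RFP and density less affected; inactive = any of these conditions unmet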
MITF TRPM1 HTS – increases MITF-driven TRPM1 promoter luciferase signal; 0.75% of 300,000 active; activation, % at 12.5 µM; AID 588334; SK-MEL-5 TRPM1-promoter luciferase, 24 h; % of positive control, neutral wells = 0;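 active = mean activation of at least 80% with every replicate also reaching 80%; inconclusive = mean reaches 80% but some replicate falls short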;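 also: 0% = neutral control wells and 100% = parthenolide positive control wells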
* hit, by the source's call; u = inconclusive; x = no result shown.

SMILES	AF4-AF9 inh	Wnt bcat act	esBAF inh	rRNA inh HTS	MITF TRPM1 HTS
O=C(CCC(F)(F)F)N1CCCC(N2CCN(c3cccc(Cl)c3)CC2)C1 (stereo not drawn)	-1	2	20	-23*	x
COc1ccccc1C(=O)Nc1ccc(C(=O)O)cc1	x	x	-8	x	x
CC1CCCCC12NC(=O)N(CC(=O)NC(=O)Nc1ccc3c(c1)OCCO3)C2=O (stereo not drawn)	x	3	57*	x	53
COc1ccc(OCc2cc(C(=O)N(C)Cc3cnccn3)no2)c(Cl)c1	-8	12	x	1	68
CN1C(=O)/C(=C2\SC(N)=NC2=O)c2ccccc21	x	x	x	x	9
CC(=O)Nc1ccc(OCCC[n+]2ccccc2)cc1	31*	-1	x	3	1
O=C(NCc1ccccc1)c1cc(-c2cccc(O)c2)on1	-13	20	68*	-5	x
CC1(C(=O)Nc2ccc(Cl)c(C(F)(F)F)c2)Cc2c(-c3cccc(C(N)=O)c3)ccnc2O1 (stereo not drawn)	1	-1	1	-29	x
O=C(N/N=C/c1cc([N+](=O)[O-])ccc1O)c1ccc2c(c1)OCCO2	4	-3	-3	7	-7
COc1ccc(C2CC(c3cccs3)=NN2C(=O)CN2CCCCC2)cc1 (stereo not drawn)	5	4	x	12	12
Cn1cccc1-c1nc2ccc(NC(=O)c3cccs3)cc2[nH]1	x	22	64*	x	55
Cc1cc(NC(=O)Nc2ccc(F)cc2)no1	x	x	19	x	19
O=C(N/N=C/c1ccc(OC(=O)c2ccccc2)c([N+](=O)[O-])c1)c1ccc(O)cc1	x	4	-1	x	2
O=C(C=C1NCCN1)c1ccccc1	1	-1	4	2	x
Cc1ccc(NC(=O)c2cc3ccccc3cc2O)cc1	3	46*	44*	-29	78
COC(=O)CN1C(=O)S/C(=C/c2cc(C)n(C)c2C)C1=O	x	u	57*	x	70
CC(C)=CCN1CCN(Cc2ccc(C#CC(C)(C)O)s2)CC1CCO (stereo not drawn)	0	x	x	14	4
CSc1ncccc1C(=O)OCC(=O)N(C)C	1	-2	x	1	-10
COCCNc1oc(-c2ccc(F)cc2)nc1C#N	x	6	24	x	27
Cc1nnc2ccc(N3CCCCC3)nn12	-1	-1	6	6	x
CCN1C(=O)C(CC(=O)Nc2ccc(OC)cc2)N(CCCN2CCN(c3ccc(OC)cc3)CC2)C1=S (stereo not drawn)	28*	0	0	-20*	-13
Cc1occc1C(=O)N/N=C/c1c[nH]c2ccccc12	7	1	50*	-13	56
O=c1c2ccccc2nc2c3ccccc3cnn12	0	10	74*	13	48
C[C@@H]1CN([C@H](C)CO)C(=O)c2cc(NC(=O)Nc3ccccc3)ccc2O[C@@H](C)CCCCO[C@H]1CN(C)Cc1ccc(Cl)c(Cl)c1	0	x	6	4	x
Fc1ccc(-n2nnc(-c3cccnc3Cl)n2)cc1	-3	17	-2	4	65
SMILES	AF4-AF9 inh	Wnt bcat act	esBAF inh	rRNA inh HTS	MITF TRPM1 HTS
S=C(NCCCN1CCOCC1)N1CCN(c2nc(-c3ccc(Cl)cc3)cs2)CC1	33*	-5	x	-60	-26
O=C(Nc1ccc2oc(-c3cccc(F)c3)nc2c1)c1ccccc1F	-73	7	x	3	60
CC(=O)NCCc1ccc(C(=O)COC(=O)c2cc(C)oc2C)cc1	-1	37*	8	-2	17
O=C(Nc1ccc2ccccc2c1)c1ccccc1[N+](=O)[O-]	2	24	51*	-17	32
O=C(COC(=O)c1cccnc1Cl)Nc1ccc2c(c1)OCCO2	1	20	4	-14	11
NC(=O)C1CCN(C(=O)c2ccc3nc(-c4ccccc4)c(-c4ccccc4)nc3c2)CC1	2	-3	2	-3	-11
COc1cccc(C(=O)Nc2cccc(SC)c2)c1	x	5	60*	x	80*
O=C(NCCc1ccccc1)c1cccnc1	x	34*	26	x	45
O=C(Cc1ccccc1)Nc1ccc(N2CCCCC2)cc1	-2	59*	20	-1	62
CCCCS(=O)(=O)N1CCN(S(=O)(=O)c2cccs2)CC1	0	0	-10	5	3
CCOc1ccc(N)cc1OC	15	1	12	-7	3
CCCc1ccc2oc(C(=O)NCCN3CCCC(O)C3)c(C)c2c1 (stereo not drawn)	2	0	x	1	44
Cc1ccc(/C(N)=N/OC(=O)Cc2cccs2)cc1	x	x	55*	x	111*
c1ccc2c(C3=NNC(=NC4CC4)SC3)c[nH]c2c1	x	x	x	x	-37
COc1ccc(N2C(=O)c3n[nH]c(C)c3C2c2ccc(F)cc2)cc1 (stereo not drawn)	x	7	x	-32*	x
CC(C)S(=O)(=O)N1CCCC(c2cc(C(=O)Nc3ccc(F)c(Cl)c3)no2)C1 (stereo not drawn)	0	32*	48*	-19	x
CCCCOC(=O)N/N=C/C=C/c1ccccc1	-1	-1	51*	6	33
Cc1nc2ccc3nc(NC(=O)C4COc5ccccc5O4)sc3c2s1 (stereo not drawn)	48*	0	12	1	x
Cc1ccc2ccc(C(Nc3ccccn3)c3ccccc3)c(O)c2n1 (stereo not drawn)	u	-3	3	-19	x
CCCNC(=O)N1CC2(CN(CC3CCCC3)C2)c2c(n(C)c3cc(OC)ccc23)[C@H]1CO	28*	x	x	-1	x
COc1ccc(OC)c(NC(=O)c2cc3sccc3n2C)c1	x	x	16	x	8
COc1ccc(C(=O)/C=C/N(C)C)cc1	x	66*	9	1	x
Cc1cc(=O)n2nc(N3CCC(C(=O)N4CCN(Cc5ccccc5)CC4)CC3)sc2n1	x	x	x	x	14
O=S(=O)(c1ccccc1)N1CCCC1c1cccs1 (stereo not drawn)	-2	-1	x	-9	x
COc1ccc(OCC(=O)N/N=C/c2ccc(N(C)C)cc2)cc1	5	1	4	7	-4
SMILES	AF4-AF9 inh	Wnt bcat act	esBAF inh	rRNA inh HTS	MITF TRPM1 HTS
N/C(=N\O)c1ccc(NC(=O)c2cccs2)cc1	x	40*	22	x	53
CN(C)S(=O)(=O)c1cccc(NC(=O)COC(=O)/C=C/c2ccc3c(c2)OCO3)c1	1	-2	u	-27*	31
Cc1cccc(-c2ccc(C3[C@@H]4CN(C(=O)C5CCC5)C[C@H]3N4)cc2)c1 (stereo partly drawn)	5	x	x	-35	x
Cc1nc(NCc2ccccc2)sc1C(=O)Nc1ccccc1	1	6	59*	1	54
Cc1c(O)ccc(C(=O)COc2ccc(F)cc2)c1O	x	x	80*	x	u
COc1ccc(N2CCN(CCCNC(=S)Nc3c(C)cccc3C)CC2)cc1	43*	0	-3	0	-3
COc1cccc(C(C)NC(=O)C2CCCC2)c1 (stereo not drawn)	5	-1	-5	0	8
O=C(Nc1ccc(F)cc1)N1CC(=O)N2[C@H](C1)[C@H](c1ccc(-c3ccccc3)cc1)[C@@H]2CO	-2	x	x	-5	x
